# Screening data (PubChem BioAssay)
# The list is not random: actives were taken first. Their share in the collection is about 8.1%.
# Shh pathway inh: Sonic Hedgehog pathway inhibition. Shh-LIGHT2 Gli-luciferase reporter, 30 h. inhibition, % (concentration not given with the values). hit rate 2.1% among 22,000. AID 2313;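 active = mean inhibition across valid replicates above about 65%, limit read from the data; inconclusive = mean under the limit, yet half or more replicates past it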;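 also: pathway switched on by Shh-conditioned medium diluted 1 in 25 in low serum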
# MITF inhib: blocks MITF activity. TRPM1 promoter luciferase, luminescence, 24 h. inhibition, % (no concentration beside the values). hit rate 0.28% among 37,000. AID 2240; in the data active = inhibition above about 85%; inconclusive = no clear call, values can overlap the other calls; inactive = below about 68%;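 also: human melanocyte line stably carrying TRPM1 promoter luciferase reporter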
# NOMO-1 viab: STK33 inhibitor candidate reducing NOMO-1 cell viability. hit rate 7.5% among 37,000. inhibition, % (no concentration beside the values). NOMO-1 AML viability, CellTiter-Glo luminescence, 72 h. AID 2330; in the data active = inhibition above about 80%; inconclusive = no clear call, values can overlap the other calls
# Numbers stand for hits; – = inactive; ? = inconclusive; · = no result shown.
SMILES,Shh pathway inh,MITF inhib,NOMO-1 viab
COc1ccc(C(C)(C)C)cc1S(=O)(=O)NC1CC(C)(C)NC(C)(C)C1,·,–,–
C[C@@H]1CCCCO[C@@H](CN(C)Cc2ccc(C(=O)Nc3ccccc3N)cc2)[C@@H](C)CN([C@H](C)CO)C(=O)c2cc(NC(=O)Nc3ccccc3)ccc2O1,·,–,?
Cc1cccc(Cn2nc(C(C)(C)C)cc2C(=O)Nc2cccnc2)c1,–,–,?
Cc1ccccc1NC(=O)CSc1n[nH]c(-c2ccncc2)n1,·,–,–
C[C@H](CO)N1C[C@H](C)[C@H](CN(C)Cc2ccc(C(=O)O)cc2)Oc2c(NC(=O)c3nc4ccccc4s3)cccc2C1=O,–,–,–
C=CC(C)(O)CC(/C=C(\C)CC(/C=C(\C)CCC=C(C)C)OC(C)=O)OC(C)=O (stereo not given),–,–,98
C[C@H]1CN([C@@H](C)CO)C(=O)Cc2cc(NC(=O)Nc3ccc(C(F)(F)F)cc3)ccc2O[C@@H]1CN(C)S(=O)(=O)c1ccc(F)cc1,–,–,–
O=C(CSc1nnc(-c2cccc(Cl)c2)n1-c1ccccc1)Nc1ccc(F)c(F)c1,·,–,–
CC(C)NC(=O)N(C)C[C@H]1Oc2ccc(NC(=O)Nc3ccc(C(F)(F)F)cc3)cc2CC(=O)N([C@@H](C)CO)C[C@H]1C,–,–,113.9
CC1OC(OCC2OC(O[C@H]3CC[C@@]4(C)C(CC[C@@]5(C)C6=C(CCC45)C4CC(C)(C)CC[C@]4(C(=O)OC4OC(CO)C(O)C(O)C4O)CC6)C3(C)C)C(O)C(O)C2O)C(O)C(O)C1O (stereo not given in full),–,·,·
COc1ccccc1NC(=O)CN1C(=O)C2C3CCC(C3)C2C1=O (stereo not given),·,–,–
COc1ccc(C(C)C)cc1S(=O)(=O)Nc1ccccn1,·,–,–
CCOC(OCC)P(=O)(O)CCCNCc1ccc(Cl)c(Cl)c1,–,88,–
C[C@@H]1CN([C@H](C)CO)C(=O)c2cccc(N(C)C)c2O[C@@H]1CN(C)Cc1ccc(-c2ccccc2)cc1,–,–,–
Cc1ccc(S(=O)(=O)N(C)C[C@H]2Oc3ccc(NC(=O)Nc4ccc(C(F)(F)F)cc4)cc3C(=O)N([C@H](C)CO)C[C@@H]2C)cc1,–,–,126.0
O=C(CSc1n[nH]c(-c2ccc(Cl)cc2)n1)Nc1cccc(Br)c1,·,–,–
Cc1cc(C)c(C#N)c(SCC(O)CS(=O)(=O)c2ccc(C(C)(C)C)cc2)n1 (stereo not given),·,–,–
C=CCNC(=O)CSc1nccc(-c2sc3sc(Br)c(C)c3c2C)n1,–,–,110
C[C@@H]1CCCCO[C@H](CN(C)Cc2ccc(C(F)(F)F)cc2)[C@@H](C)CN([C@H](C)CO)C(=O)c2cc(NS(=O)(=O)c3cccs3)ccc2O1,–,–,–
CCn1c(=O)c(C(=O)NCCO)c(O)c2ccccc21,·,–,–
CC(Oc1ccc(C(C)(C)C)cc1)c1nc(-c2cccnc2)no1 (stereo not given),·,–,81
COc1ccc(NC(=O)Nc2ccc3c(c2)CC(=O)N([C@@H](C)CO)C[C@@H](C)[C@@H](CN(C)S(=O)(=O)c2ccc(Cl)cc2)O3)cc1,–,–,–
CC(C)C[C@@H](NC(=O)OCC1c2ccccc2-c2ccccc21)C(=O)O,–,–,–
COc1ccc(NC(=O)CNS(=O)(=O)c2ccccc2)cc1OC,·,–,–
CCCCc1c(-c2ccc(O)cc2)[nH]c2nccnc12,–,–,83
SMILES,Shh pathway inh,MITF inhib,NOMO-1 viab
Cc1nc(-c2ccccc2)sc1C(=O)C1C(=O)C(=O)N(CCN(C)C)C1c1cccc([N+](=O)[O-])c1 (stereo not given),·,–,–
Cc1ccc2oc(-c3cccc(NC(=O)COc4ccc5ccccc5c4)c3)nc2c1,·,–,–
O=C(O[C@H]1[C@H](Oc2ccccc2COC(=O)C2(O)C=CCCC2=O)O[C@H](CO)[C@@H](O)[C@@H]1O)c1ccccc1 (stereo not given in full),–,–,120.6
C[C@@H]1CN([C@@H](C)CO)C(=O)c2cccc(NC(=O)CCCCCC(=O)Nc3ccccc3N)c2O[C@@H]1CN(C)Cc1ccc(C(F)(F)F)cc1,·,–,119
O=C(/C=C/c1ccccc1)CC(=O)/C=C/c1ccccc1,–,–,–
COc1ccc(CN(C)C[C@@H]2Oc3ccc(NS(=O)(=O)c4ccc(F)cc4)cc3CC(=O)N([C@H](C)CO)C[C@H]2C)cc1,·,–,–
COC(=O)c1ccccc1S(=O)(=O)/C(C#N)=C/Nc1nc(C)cc(C)n1,·,–,–
O=[N+]([O-])c1ccccc1S(=O)(=O)NCCOc1ccc(Cl)cc1,·,–,–
Cc1ccc(NC(=O)CSc2ncccn2)cc1C,·,–,–
C[C@@H]1CN([C@@H](C)CO)C(=O)c2cc(NC(=O)Nc3ccc4c(c3)OCO4)ccc2O[C@@H]1CN(C)Cc1ccc(C(=O)Nc2ccccc2N)cc1,·,–,108.2
Cc1ccc(Cl)cc1N(CC(=O)Nc1ccc(C(F)(F)F)cc1)S(C)(=O)=O,·,–,118
CCOC(=O)c1oc2nc(-c3ccco3)cc(-c3ccco3)c2c1N,·,–,–
C[C@@H]1CN([C@H](C)CO)C(=O)Cc2cc(NS(=O)(=O)c3ccccc3)ccc2O[C@H]1CN(C)Cc1ccc(C(F)(F)F)cc1,–,–,–
CN(c1cccc(NC(=O)c2ccc(CN3CCOCC3)cc2)c1)S(C)(=O)=O,·,–,–
CC(=O)Oc1c(I)c(=O)n(C)c2ccccc12,–,–,120.8
C[C@@H]1CCCCO[C@H](CN(C)Cc2ccc(C(=O)Nc3ccccc3N)cc2)[C@@H](C)CN([C@H](C)CO)C(=O)c2cc(NS(=O)(=O)c3cccs3)ccc2O1,·,–,127
C[C@@H]1CCCCO[C@@H](CN(C)Cc2ccc(C(=O)Nc3ccccc3N)cc2)[C@@H](C)CN([C@H](C)CO)C(=O)c2cc(NC(=O)C3CCCCC3)ccc2O1,·,–,123.4
C[C@H](CO)N1C[C@H](C)[C@@H](CN(C)Cc2ccc(Oc3ccccc3)cc2)Oc2ccc(NC(=O)Nc3ccc(C(F)(F)F)cc3)cc2C1=O,–,–,127.9
COc1ccc(NC(=O)N(C)C[C@@H]2Oc3ccc(NS(=O)(=O)c4cn(C)cn4)cc3CC(=O)N([C@H](C)CO)C[C@H]2C)cc1,72,–,–
COc1ccc(NC(=O)COc2ccc(C(C)C)cc2Br)c([N+](=O)[O-])c1,·,–,–
Cc1nc(SCC(=O)Nc2ccc(I)cc2)nc2c1CCCC2,·,–,–
C[C@@H]1CN([C@@H](C)CO)C(=O)c2cccc(NC(=O)Nc3ccccc3)c2O[C@H]1CN(C)C(=O)Nc1ccc(C(F)(F)F)cc1,–,–,–
CCOc1ccccc1NC(=O)c1ccccc1N(C)S(=O)(=O)c1ccc(C)cc1,·,–,–
C[C@H](CO)N1C[C@H](C)[C@H](CN(C)Cc2ccncc2)Oc2ccc(NC(=O)CCCCCC(=O)Nc3ccccc3N)cc2CC1=O,·,–,–
CC(=O)OC1CC2(C)C(CCC3C4(C)CCC(=O)C(C)C4C(O)C(=O)C32C)/C1=C(\CCC=C(C)C)C(=O)O (stereo not given),–,·,·
CCOc1ccc(C(Nc2cccnc2)c2cc(Cl)c3cccnc3c2O)cc1 (stereo not given),·,–,115.0
Cc1ccc(-c2nnc(-n3cnc4cc(C)c(C)cc43)c3ccccc23)cc1,·,–,–
CC1CC[C@]2(C(=O)OC3OC(COC4OC(CO)C(O)C(O)C4O)C(O)C(O)C3O)CC[C@]3(C(=O)O)C(=CCC4[C@@]5(C)CC[C@H](OC6OC(C)C(O)C(O)C6O)C(C)(C)C5CC[C@]43C)C2C1C (stereo not given in full),–,–,–
